S2 tox: Viability Counterscreen for Primary qHTS for Inhibitors of ATXN expression. Potency, µM (series often up to 56.7 µM), usual class: cytotoxic. actives 0.49% (n = 400,000). S2 cells (HEK-293 line with an ATXN2-luciferase reporter) viability, CellTiter-Fluor protease fluorescence, 24 h. AID 651635, 2014; note: nearly all actives have a fitted effect of over 40% in size
KB-V1 MDR tox: qHTS assay for MDR1-selective chemotherapeutics: Primary screen using the drug-selected MDR subline cells KB-V1; KB-V1 MDR cells viability, CellTiter-Glo, 72 h; Potency, µM (titrated, usually from 46.1 µM), hits mostly cytotoxic; AID 1347076, 2019; actives 3.4% (n = 400,000); note: % is set by controls: 0 for no effect and ±100 for the full control effect; nearly all actives have a fitted effect of over 60% in size
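Drug-selected KB-V1 cells, grown in DMEM lacking phenol red with 10% FBS, receive compound titrations; after three days at 37 degrees C, surviving cell ATP is quantified by CellTiter-Glo luminescence and responses normalized and curve-fitted.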
HT1080NT lethal: qHTS for induction of synthetic lethality in tumor cells producing 2HG: qHTS for the HT-1080-NT fibrosarcoma cell line | HT-1080-NT fibrosarcoma viability, CellTiter-Glo ATP luminescence, 48 h | Potency, µM (doses to about 46.1 µM), for inactives: top-dose activity, negative = less viability, most hits filed as cytotoxic | actives 1.6% (n = 360,000) | AID 686970, 2013;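 note: NT is the 2HG producing partner of a matched IDH1 knockdown line; 0% = DMSO-treated cells and -100% = media-only wells without cells; nearly all actives have a fitted effect of over 55% in size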
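Toxicity toward the 2HG-producing NT line was scored as %Activity, normalised to DMSO and no-cell wells, from CellTiter-Glo luminescence after 48 hours' treatment.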
KB-3-1 tox: qHTS assay for MDR1-selective chemotherapeutics: Primary screen using the parental adenocarcinoma cell KB-3-1 | KB-3-1 viability, CellTiter-Glo ATP luminescence, 72 h | Potency, µM (doses to about 46.1 µM), actives largely listed as cytotoxic | actives 1.4% (n = 400,000); note: % is set by controls: 0 for no effect and ±100 for the full control effect; nearly all actives have a fitted effect of over 60% in size
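Viability of parental KB-3-1 cells, measured by CellTiter-Glo luminescence, followed a 72 h incubation at 37 °C with pinned compounds in phenol-red-free DMEM containing 10% FBS.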
HT1080 IDH1KD tx: qHTS for induction of synthetic lethality in tumor cells producing 2HG: qHTS for the HT-1080-IDH1KD cell line; HT-1080 IDH1 knockdown viability, ATP luminescence, 48 h; Potency, µM (series often up to 46.1 µM), for the others: at the highest dose activity, negative = toxicity, most hits filed as cytotoxic; actives 2% (n = 360,000); AID 686971, 2013;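 note: 0% = DMSO wells and -100% = cell-free medium wells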
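Cytotoxicity counter-line: IDH1KD HT-1080, 48 h, CellTiter-Glo. Curves classed by r2, magnitude and activity.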
ATXN2 expr inh: Primary qHTS for Inhibitors of ATXN expression. AID 1745845, 2022. Potency, µM (highest dose often 57 µM), inactives show at the top dose activity change, negative = inhibition, actives largely listed as inhibitors. HEK-293 ATXN2-luciferase reporter, luminescence, 24 h. actives 0.72% (n = 360,000); note: % is set by controls: 0 for no effect and ±100 for the full control effect; nearly all actives have a fitted effect of over 55% in size
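qHTS (up to 57 uM final) was run with 24 h compound exposure of reporter cells at 37 °C. Each well was multiplexed: SteadyGlo luminescence measured ATXN2-luciferase expression after a fluorogenic Gly-Phe-AFC viability readout (25 uM final).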
* marks the source's active call; other numbers are inactive results; i = inactive; u = inconclusive; x = no result given; ! = not active in a repeat; [ ] = dose if it differs, or a comment. The list is not random: actives were taken first. Their share in the collection is about 6.2%. Calls come from the whole dose curve; as a rule, active = well fitted curve in the direction sought with a large enough effect; inconclusive = small, poorly fitted or top-dose-only effect, or another doubt; inactive = no such curve, though single readings can be large; an effect the other way counts as inactive or inconclusive. Potency is the fitted concentration of half-maximal effect.

SMILES | S2 tox | KB-V1 MDR tox | HT1080NT lethal | KB-3-1 tox | HT1080 IDH1KD tx | ATXN2 expr inh
C=CCn1c(=O)n([C@@H]2O[C@H](CO)[C@@H](O)[C@H]2O)c2nc(N)[nH]c(=O)c21 | i | x | x | x | x | -2.9%
Nc1ccc(-c2nc3ccc(N)cc3s2)cc1 | i | i | -25.1% | i | -19.6% | 20µM*
CCC1C(=O)NCCN1Cc1ccc2c(c1)CN(Cc1cccc(OC)c1)CCO2 (centres undefined) | i | x | x | x | x | x
COc1ccc(-c2coc3c(C(=O)NCCN(C)C)cccc23)c(C)c1 | i | i | 25.9µM* | u | 16.4µM* | -13.1%
O=S(=O)(CCSc1ccccn1)c1nc2ccccc2s1 | x | i | 20µM* | i | 7.94µM* | u
Cc1ccc(S(=O)(=O)n2cc(-c3ccccc3)c3ccccc32)cc1 | u | 1.3µM* | u | 2.31µM* | u | 1.9%
CC12CCC(=O)N1C(C(=O)NNC(=O)c1ccccc1F)CS2 (centres undefined) | i | i | 0.0% | i | 3.6% | -8.3%
CCc1sc(C(=O)Nc2ccc(OC)c(S(=O)(=O)N3CCOCC3)c2)cc1C | i | i | -1.4%[9.24 µM] | i | -11.0% | -34.9%
COc1ccc(C(=O)NNC(=O)c2cccc(S(=O)(=O)N3CCOCC3)c2)cc1 | u | u | 2.0% | i | 1.7% | 3.4%
Cc1ccccc1C(=O)N1CCC(c2nc3ccccc3s2)CC1 | u | u | x | i | x | u
Cc1nc2cc(NC(=O)[C@@H]3C[C@@H](Sc4ccccn4)CN3Cc3ccc4c(c3)OCCO4)ccc2s1 | i | x | x | x | x | x
ClC(=C\c1ccccc1)/C=N/N1CCN(c2ccccn2)CC1 | i | 18.4µM* | 4.2% | i | 8.3% | 1.4%
CC[C@]12c3[nH]c4ccc(Cl)cc4c3CCN1C(=O)[C@@H](CC(=O)NCC13CC4CC(CC(C4)C1)C3)C[C@@H]2C(=O)N1CCN(C(=O)C2CC2)CC1 | u | i | 16.4µM* | u | 23.1µM* | 25.1µM*
O=C(CSCc1cccc(CSCC(=O)Nc2ccc3ccccc3c2)n1)Nc1ccc2ccccc2c1 | i | 23.1µM* | -7.2% | u | -18.8% | u
CCc1ccc(C(CNC(=O)c2ccc3c(=O)n(-c4ccccc4F)c(=S)[nH]c3c2)N(C)C)cc1 (centres undefined) | i | i | u | i | 32.6µM* | -19.6%
COc1ccc(C(=O)C[n+]2ccc3c(c2)nc(-c2ccc(OC)cc2OC)n3C)cc1 | i | i | -13.6% | 14.6µM* | u | -10.8%
COc1cc2nc3n(c(=O)c2cc1OC)-c1cc2ccccc2cc1C(=O)NC3CC(C)C (centres undefined) | u | u | -14.7% | 18.4µM* | u | u
CC(=O)c1ccc(N2CCN(C(C)C(=O)NC3CCCc4ccccc43)CC2)cc1 (centres undefined) | i | 9.2µM* | -8.5% | 20.6µM* | 0.5% | -0.8%
CC(C)CN(CCNC(=O)c1cc(-c2ccc(Cl)s2)nc2ccccc12)CC(C)C | i | i | x | i | x | -8.6%
CCOc1ccccc1NC(=O)C(OC(=O)c1ccc(CC)cc1)c1ccccc1 (centres undefined) | i | i | -11.1% | u | -2.1% | -4.5%
COc1ccc(C2c3ccc4ccccc4c3Oc3ncn(CCCN(C)C)c(=N)c32)cc1 (centres undefined) | u | u | 18.4µM* | u | u | u
Cc1ccc(-c2cc(C(F)F)n3ncc(C(=O)Nc4c(C)nn(Cc5ccccc5Cl)c4C)c3n2)cc1 | u | u | -27.0% | 16.4µM* | 9.3% | u
O=C(NCc1nnc2n1CCN(Cc1cc3c(cc1Cl)OCO3)CC2)c1cccc(F)c1 | i | x | x | x | x | x
Cc1ccc(S(=O)(=O)N(C)C)cc1NC(=O)C(C)OC(=O)CC1CC2CCC1C2 (centres undefined) | i | u | -4.6% | i | -5.2% | x
CC(C)/C=C1\CC/C(=C\c2ccc(N(C)C)cc2)C1=O | i | u | 11.8% | i | 16.7% | 67.6%
SMILES | S2 tox | KB-V1 MDR tox | HT1080NT lethal | KB-3-1 tox | HT1080 IDH1KD tx | ATXN2 expr inh
Cc1ccc(-c2csc(Cc3nc(-c4ccc5c(c4)CCC(=O)N5)cs3)n2)cc1 | i | u | u | i | -4.5% | -19.0%
O=C(c1ccccc1)N1N=C(c2ccccc2)CC1c1ccc2nccnc2c1 (centres undefined) | i | 7.31µM* | 5.4% | i | 0.9% | 1.3%
CC(=O)c1cccc(N=C2NC(=O)CS2)c1 | i | 6.51µM* | 8.0% | i | 9.3% | 0.8%
CN(Cc1ccccc1)c1ccc(-c2nc(-c3ccco3)no2)cc1[N+](=O)[O-] | u | i | x | i | x | 56.5%
CCN1CCN(C(=S)NC(=O)c2cc(OC)c(OC)c(OC)c2)CC1 | i | i | 4.1% | i | 5.0% | -1.4%
COc1ccc(NC(=O)c2cc3c(s2)CCC(C)C3)cc1S(=O)(=O)N1CCOCC1 (centres undefined) | u | 3.66µM* | -13.6% | i | -25.7% | u
O=C(N/N=C\c1ccc([N+](=O)[O-])o1)C1COc2ccccc2O1 (centres undefined) | i | i | u | u | 20.6µM* | -31.2%
Cn1ccc2c(-c3ccc(CO)cc3)cc3c(c21)C1CCC3C1 (centres undefined) | i | i | u | i | u | -4.5%
O=C1Nc2cc(C(=O)NCCCN3CCCC3)ccc2S/C1=C\c1ccccc1 | u | i | -24.8% | i | u | x
COc1ccc(-c2cc3nc(NCCCN(C)C)n(C)c(=O)c3s2)c(C)c1 | i | i | u | i | -28.8% | -23.8%
CCC(=O)N1CCc2cc(Br)cc(S(=O)(=O)CCC(=O)NCc3ccc(Cl)cc3)c21 | i | i | x | i | x | -15.6%
COc1cc(NCc2ccc3nc(N)nc(N)c3c2C)cc(OC)c1OC | u | x | x | x | x | 3.55µM*!
CCc1ccc2nc(Nc3nc(COC)cc(=O)[nH]3)nc(C)c2c1 | i | 20.6µM* | 3.9% | i | 17.4% | 3.9%
Nc1c(C(=O)Nc2nccs2)sc2nc(-c3cccs3)cc(C(F)(F)F)c12 | i | i | u | i | u | -18.6%
COc1ccc(C(=O)C(CCC(CNC(C)(C)C)C(=O)c2ccc(OC)cc2)CNC(C)(C)C)cc1 (centres undefined) | u | u | u | u | 4.61µM* | u

Screens deposited in PubChem BioAssay by National Center for Advancing Translational Sciences (NCATS).
